# Measurements: PubChem BioAssay (NCATS)
# Records with an inconclusive call do not appear. Active and inactive are the calls of the source. Calls follow the shape of the dose curve; as a rule, active = well fitted cell-killing curve with a large enough effect; inconclusive = small, poorly fitted or top-dose-only effect, or effect the other way; inactive = no such curve, though single readings can be large or run the other way.
# Assay: Viability qHTS for spleen associated tyrosine kinase inhibitor (SYKi) naive MV4-11 cells (AID 1963823); also: nearly all actives have a fitted effect of over 40% in size
# Details: MV4-11 AML viability, CellTiter-Glo luminescence, 72 h; series mostly up to 45 µM; viability (% of control): at the top concentration
# Outline: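 In this viability screen, compounds acted on SYK inhibitor naive MV4-11 cells for three days (72 hr, 37 C). Remaining viable cells were measured by CellTiter-Glo luminescence following a 10 min room-temperature development.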
row,SMILES,viability (% of control)
1,OC(O)C(Cl)(Cl)Cl,78.8% (inactive)
2,O=[N+]([O-])/N=C1\NCCN1Cc1ccc(Cl)nc1,76.9% (inactive)
3,CC1NCCOC1c1ccccc1 (stereo not drawn),105% (inactive)
4,COC(=O)[C@@H](N)CCCN/C(N)=N/[N+](=O)[O-],91% (inactive)
5,COC(=O)C(Cl)C(=O)OC,90.1% (inactive)
6,CC(C)NC(C)C,78% (inactive)
7,C[N+](C)(C)CCOC(=O)C(O)(c1ccccc1)c1ccccc1,74.6% (inactive)
8,O=C(O)COc1ccccc1,79% (inactive)
9,CN(C)CCc1ccc(O)cc1,76.8% (inactive)
10,NN=C(N)N,74.1% (inactive)
11,CN1C(=O)CN=C(c2ccccc2)c2cc([N+](=O)[O-])ccc21,81.6% (inactive)
12,CC(C)(C)NCC(O)c1cc(Cl)c(N)c(C(F)(F)F)c1 (stereo not drawn),75.5% (inactive)
13,CCOC(=O)NC(O)C(Cl)(Cl)Cl (stereo not drawn),75% (inactive)
14,O=c1[nH]oc2c1CCNC2,71.9% (inactive)
15,CC(O)CN1CCN(CC(=O)[O-])CCN(CC(=O)[O-])CCN(CC(=O)[O-])CC1.[Gd+3] (stereo not drawn),91.5% (inactive)
16,CC(C)(N)Cc1ccc(Cl)cc1,63.2% (inactive)
17,ClCCN1CCCC1,92.7% (inactive)

# Assay: Viability qHTS for spleen associated tyrosine kinase inhibitor (SYKi) drug resistant MV4-11 cells (AID 1963824); also: nearly all actives have a fitted effect of over 35% in size; also: potency is read from the fitted curve at half-maximal effect
# Details: SYKi-resistant MV4-11 viability, CellTiter-Glo, 72 h; series mostly up to 45 µM; viability, % of control: at the top concentration
# Outline: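 SYK inhibitor-resistant MV4-11 AML cells, 500 per well, added to predispensed compounds and incubated 72 hr at 37 C, 5% CO2. Viability measured by CellTiter-Glo luminescence after 10 min at room temperature.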
SMILES,"viability, % of control",Potency
O=C(CCCCl)c1ccc(F)cc1,79.1% (inactive),–
COc1ccccc1N1CCNCC1,94% (inactive),–
O=C1c2ccccc2C(=O)c2ccccc21,92.2% [at 17.3 µM] (inactive),–
CC1OC(C)OC(C)O1 (stereo not drawn),78.8% (inactive),–
CCNc1nc(Cl)nc(NCC)n1,102% (inactive),–
CN[C@@H](C)[C@H](O)c1ccccc1,98.9% (inactive),–
C[C@@H](C1CC[C@@]2(O)C3=CC(=O)[C@@H]4C[C@@H](O)[C@@H](O)C[C@]4(C)[C@H]3CC[C@]12C)[C@H](O)CCC(C)(C)O (stereo partly drawn),80.4% (inactive),–
CCN(Cc1ccc(Cl)nc1)/C(=C/[N+](=O)[O-])NC,103% (inactive),–
CC[N+](CC)(CC)CC,80.6% (inactive),–
NP(N)(=O)NC(=O)c1ccc(F)cc1,81.1% (inactive),–
CCOC(=O)NC(C)(C)Cc1ccc(Cl)cc1,95.5% (inactive),–
COP(=S)(OC)Oc1cc(Cl)c(Cl)cc1Cl,85.4% (inactive),–
NCC(CC(=O)O)c1ccc(Cl)cc1 (stereo not drawn),103% [at 0.588 µM] (inactive),–
CCCN(CCC)c1c([N+](=O)[O-])cc(S(N)(=O)=O)cc1[N+](=O)[O-],–,21.7 µM (active)
CCC1(C2=NCCN2)Cc2ccccc2O1 (stereo not drawn),69.2% (inactive),–
CC(Cc1ccc(O)cc1)NCC(O)c1cc(O)cc(O)c1 (stereo not drawn),46.5% (inactive),–
C1CN2CCC1CC2,97.8% (inactive),–
OC(O)C(Cl)(Cl)Cl,72.3% (inactive),–
O=[N+]([O-])/N=C1\NCCN1Cc1ccc(Cl)nc1,96.1% (inactive),–
CC1NCCOC1c1ccccc1 (stereo not drawn),113% (inactive),–
COC(=O)[C@@H](N)CCCN/C(N)=N/[N+](=O)[O-],100% (inactive),–
COC(=O)C(Cl)C(=O)OC,98% (inactive),–
CC(C)NC(C)C,83.6% (inactive),–
C[N+](C)(C)CCOC(=O)C(O)(c1ccccc1)c1ccccc1,85.7% (inactive),–
O=C(O)COc1ccccc1,82.5% (inactive),–
NN=C(N)N,85.3% (inactive),–
